# Inconclusive results are not listed. Where a call stands in place of a potency, no number is given. The source made the active and inactive calls. Unless noted, the call rests on the fitted dose curve; in most records, active means well fitted curve in the direction sought with a large enough effect in the repeat runs; inconclusive means weak or mixed curves; inactive means no such curve, though single readings can be large; an effect the other way counts as inactive or inconclusive.
# How the values were obtained:
# [1] = qHTS assay to identify small molecule antagonists of the sonic hedgehog signaling (Shh) pathway (AID 1259369; calls by dose curve; further: nearly all actives have a fitted effect of over 45% in size; further: potency means the concentration at half of the fitted maximal effect)
# Outline: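 Conditioned medium drives Shh signalling in 3T3Gli1-Luc cells; compounds in DMSO co-applied, 24hr at 37 C, then luciferase luminescence.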
# [2] = target: Estrogen receptor beta (Homo sapiens) (UniProt Q92731); assay: qHTS assay to identify small molecule agonists of the estrogen receptor beta (ER-beta) signaling pathway (AID 1259377; active means well fitted activation curve with a large enough effect in the signal ratio in the repeat runs, not every such curve was filed as active; the % refers to the signal ratio; further: potency means the concentration at half of the fitted maximal effect)
# Estrogen receptor beta (Homo sapiens), sequence (Q92731 whole entry, looked up): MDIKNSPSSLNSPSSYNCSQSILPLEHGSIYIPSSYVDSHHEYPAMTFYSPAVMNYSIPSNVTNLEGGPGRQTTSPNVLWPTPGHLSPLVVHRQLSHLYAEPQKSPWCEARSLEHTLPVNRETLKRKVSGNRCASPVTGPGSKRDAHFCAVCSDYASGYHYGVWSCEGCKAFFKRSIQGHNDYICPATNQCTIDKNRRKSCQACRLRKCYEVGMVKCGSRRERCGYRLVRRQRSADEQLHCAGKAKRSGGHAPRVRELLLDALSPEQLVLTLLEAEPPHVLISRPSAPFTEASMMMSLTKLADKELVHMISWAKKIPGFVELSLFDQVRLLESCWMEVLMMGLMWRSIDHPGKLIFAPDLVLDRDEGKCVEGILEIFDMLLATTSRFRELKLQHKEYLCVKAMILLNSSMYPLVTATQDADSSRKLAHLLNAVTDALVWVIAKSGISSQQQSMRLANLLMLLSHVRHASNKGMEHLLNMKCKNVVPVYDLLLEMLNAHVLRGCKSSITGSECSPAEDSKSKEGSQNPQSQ
# Outline: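 Reporter cells (HEK293T, ER-beta-UAS-bla) receive compounds or DMSO after a 6 hr pre-incubation. They then incubate 16 hr at 37C/5% CO2, and fluorescence from LiveBLAzer B/G substrate is measured after 2 hours at room temperature.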
# [3] = target: Estrogen receptor beta (Homo sapiens) (UniProt Q92731); assay: qHTS assay to identify small molecule antagonists of the estrogen receptor beta (ER-beta) signaling pathway (AID 1259378; active means well fitted inhibition curve with a large enough effect in the signal ratio in the repeat runs, not every such curve was filed as active; the % refers to the signal ratio; further: potency means the concentration at half of the fitted maximal effect)
# Outline: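 ER-beta-UAS-bla HEK293T cells in 2% charcoal-stripped FBS medium treated with compound plus 1nM final 17-beta-estradiol for 16 hr at 37C. Beta-lactamase reporter read by FRET substrate fluorescence after 2 hours at room temperature.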
# [4] = qHTS assay to identify small molecule agonists of the androgen receptor (AR) signaling pathway in the presence of an antagonist - cell viability counter screen (AID 1259379); further: nearly all actives have a fitted effect of over 25% in size; further: potency means the concentration at half of the fitted maximal effect
# Outline: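 A CellTiter-Fluor read-out measured viability of MDA-kb2 reporter cells (MMTV promoter with AR and GR response elements). Treatment: nilutamide 3.0uM final with compounds at 15 concentrations, 16 hr, 37C, 0% CO2.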
# [5] = qHTS assay to identify small molecule antagonists of the estrogen receptor beta (ER-beta) signaling pathway - cell viability counter screen (AID 1259382); further: series mostly up to about 92 µM; nearly all actives have a fitted effect of over 55% in size
# Outline: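 Agonist-stimulated (1nM E2) ER-beta-UAS-bla HEK293T cells are incubated with library compounds for 16 hr at 37C. Cell viability is then assessed in the reporter-assay wells by adding CellTiter-Glo and reading luminescence after 30 min.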
# [6] = target: Thyrotropin receptor (Homo sapiens) (UniProt P16473); assay: qHTS assay to identify small molecule antagonists of the thyroid stimulating hormone receptor (TSHR) signaling pathway (AID 1259385; calls by dose curve; further: nearly all actives have a fitted effect of over 20% in size)
# Thyrotropin receptor (Homo sapiens), sequence (P16473 whole entry, looked up): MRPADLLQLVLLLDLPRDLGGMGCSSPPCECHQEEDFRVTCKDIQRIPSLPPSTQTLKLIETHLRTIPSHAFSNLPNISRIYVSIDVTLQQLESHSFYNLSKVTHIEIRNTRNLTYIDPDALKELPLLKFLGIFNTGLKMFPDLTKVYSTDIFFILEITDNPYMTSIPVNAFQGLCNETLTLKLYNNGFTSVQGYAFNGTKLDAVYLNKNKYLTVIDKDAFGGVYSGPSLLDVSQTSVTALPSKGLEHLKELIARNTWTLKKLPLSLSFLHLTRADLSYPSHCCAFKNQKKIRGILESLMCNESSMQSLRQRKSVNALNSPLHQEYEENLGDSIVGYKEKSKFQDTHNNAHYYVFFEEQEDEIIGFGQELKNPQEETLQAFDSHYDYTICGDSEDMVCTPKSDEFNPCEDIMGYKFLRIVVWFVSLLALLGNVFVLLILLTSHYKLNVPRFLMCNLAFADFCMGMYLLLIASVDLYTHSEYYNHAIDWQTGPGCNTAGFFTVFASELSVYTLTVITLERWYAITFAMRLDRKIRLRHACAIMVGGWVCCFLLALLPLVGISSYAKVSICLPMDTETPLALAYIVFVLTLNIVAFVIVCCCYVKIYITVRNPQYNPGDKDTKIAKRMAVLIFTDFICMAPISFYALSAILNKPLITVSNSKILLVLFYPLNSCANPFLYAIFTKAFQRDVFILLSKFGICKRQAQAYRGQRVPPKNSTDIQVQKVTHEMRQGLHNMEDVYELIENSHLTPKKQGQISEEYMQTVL
# Outline: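 TSHR-HEK293 cells (800/well) plated 18 h, then compounds with Ro20-1724 and TSH at 1.5 ng/mL final, 30 min at room temperature. cAMP quantified by HTRF (cAMP-d2/anti-cAMP-cryptate, 1 h); 15 concentrations in triplicate.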
# [7] = qHTS assay to identify small molecule agonists of the estrogen receptor alpha (ER-alpha) signaling pathway in the presence of an antagonist - cell viability counter screen (AID 1259386);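 further: cells exposed to compounds for 22 h at 37 °C before the viability read; nearly all actives have a fitted effect of over 30% in size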; further: potency means the concentration at half of the fitted maximal effect
# Outline: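 ICI-182,780 at 10.0nM final accompanies the compound titration (15 concentrations, 22hr, 37C) on VM7Luc4E2 cells. The CellTiter-Fluor fluorescence readout runs in the same wells as the luciferase assay.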
# [8] = target: Progesterone receptor (Homo sapiens) (UniProt P06401); assay: qHTS assay to identify small molecule agonists of the progesterone receptor (PR) signaling pathway (AID 1346784; calls by dose curve; further: nearly all actives have a fitted effect of over 30% in size)
# Progesterone receptor (Homo sapiens), sequence (P06401 whole entry, looked up): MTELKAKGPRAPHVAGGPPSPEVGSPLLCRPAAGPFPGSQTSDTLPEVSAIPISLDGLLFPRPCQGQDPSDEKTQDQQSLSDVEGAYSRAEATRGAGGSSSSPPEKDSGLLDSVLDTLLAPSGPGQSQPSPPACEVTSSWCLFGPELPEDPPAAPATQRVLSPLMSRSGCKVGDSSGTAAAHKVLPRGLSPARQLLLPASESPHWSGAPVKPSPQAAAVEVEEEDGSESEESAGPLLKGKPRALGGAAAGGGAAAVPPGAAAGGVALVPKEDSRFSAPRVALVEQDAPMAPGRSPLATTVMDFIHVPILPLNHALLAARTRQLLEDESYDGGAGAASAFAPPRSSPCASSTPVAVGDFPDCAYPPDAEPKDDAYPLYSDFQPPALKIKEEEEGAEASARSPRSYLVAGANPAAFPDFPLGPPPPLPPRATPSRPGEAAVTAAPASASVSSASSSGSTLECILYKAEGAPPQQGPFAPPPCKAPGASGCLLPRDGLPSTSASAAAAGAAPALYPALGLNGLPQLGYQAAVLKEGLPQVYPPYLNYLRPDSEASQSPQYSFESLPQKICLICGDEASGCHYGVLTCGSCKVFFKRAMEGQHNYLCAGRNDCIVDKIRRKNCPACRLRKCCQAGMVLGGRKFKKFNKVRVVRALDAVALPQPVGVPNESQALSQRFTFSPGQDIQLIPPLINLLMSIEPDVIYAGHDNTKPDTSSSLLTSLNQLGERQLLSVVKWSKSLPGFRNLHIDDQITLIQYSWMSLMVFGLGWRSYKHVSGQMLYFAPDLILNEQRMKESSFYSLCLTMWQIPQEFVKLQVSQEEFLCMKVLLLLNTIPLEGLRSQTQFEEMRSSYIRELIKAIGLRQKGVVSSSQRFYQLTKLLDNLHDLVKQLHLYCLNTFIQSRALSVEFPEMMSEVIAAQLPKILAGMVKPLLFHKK
# Outline: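 Reporter assay, GripTite PR-UAS-bla HEK 293T cells: 16 hr exposure to DMSO-dissolved compounds at 37C, 5% CO2, in steroid-depleted (2% charcoal-stripped FBS) medium; beta-lactamase measured by FRET fluorescence.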
# [9] = target: Progesterone receptor (Homo sapiens) (UniProt P06401); assay: qHTS assay to identify small molecule antagonists of the progesterone receptor (PR) signaling pathway (AID 1346795; active means well fitted inhibition curve with a large enough effect in the signal ratio in the repeat runs, not every such curve was filed as active; the % refers to the signal ratio; further: potency means the concentration at half of the fitted maximal effect)
# Outline: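 Stimulus R5020 at 1 nM final; cells HEK293T PR-UAS-bla; medium with 2% charcoal-stripped FBS; compound exposure 16 hr at 37C, 5% CO2; detection by FRET beta-lactamase substrate, 2 hr, room temperature.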
# [10] = qHTS assay to identify small molecule antagonists of the progesterone receptor (PR) signaling pathway - cell viability counter screen (AID 1346798); further: nearly all actives have a fitted effect of over 50% in size; further: potency means the concentration at half of the fitted maximal effect
# Outline: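 In the same plates used for the beta-lactamase readout, cell viability of compound- and R5020-treated PR-UAS-bla HEK293T cells (16 hr, 37C) was assessed by CellTiter-Glo luminescence.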
# [11] = qHTS assay to identify small molecule agonists of the progesterone receptor (PR) signaling pathway - cell viability counter screen (AID 1346799; calls by dose curve; further: nearly all actives have a fitted effect of over 45% in size; further: potency means the concentration at half of the fitted maximal effect)
# Outline: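 Multiplexed viability read: CellTiter-Glo luminescence, 30 min RT, following LiveBLAzer FRET measurement on PR-UAS-bla HEK293T cells exposed to compounds 16 hr.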
# [12] = qHTS assay to identify small molecule agonists of the TGF-beta/Smad signaling pathway - cell viability counter screen (AID 1346829); further: top concentration of the series differs between compounds; nearly all actives have a fitted effect of over 45% in size
# Outline: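 After overnight seating at 37 C and 5% CO2, reporter cells got compounds for 5 hr and FRET substrate for 2 hr; cell viability then came from CellTiter-Glo luminescence.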
# [13] = qHTS assay to identify small molecule agonists of the TGF-beta/Smad signaling pathway (AID 1346859; active means well fitted activation curve with a large enough effect in the signal ratio in the repeat runs, not every such curve was filed as active; the % refers to the signal ratio; further: series mostly up to about 77 µM)
# Outline: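 Screening used HEK 293T SBE-bla cells at 4,000/well. Test agents: 5 hr, 37 C. Detection: FRET substrate, 2 hr RT, then excitation 405 nm with emissions at 460 and 530 nm.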
# [14] = target: Thyrotropin-releasing hormone receptor (Homo sapiens) (UniProt P34981); assay: qHTS assay to identify small molecule antagonists of the thyrotropin-releasing hormone receptor (TRHR) signaling pathway (AID 1346877; active means well fitted inhibition curve with a large enough effect in the repeat runs, not every such curve was filed as active; further: series mostly up to about 51 µM)
# Thyrotropin-releasing hormone receptor (Homo sapiens), sequence (P34981 whole entry, looked up): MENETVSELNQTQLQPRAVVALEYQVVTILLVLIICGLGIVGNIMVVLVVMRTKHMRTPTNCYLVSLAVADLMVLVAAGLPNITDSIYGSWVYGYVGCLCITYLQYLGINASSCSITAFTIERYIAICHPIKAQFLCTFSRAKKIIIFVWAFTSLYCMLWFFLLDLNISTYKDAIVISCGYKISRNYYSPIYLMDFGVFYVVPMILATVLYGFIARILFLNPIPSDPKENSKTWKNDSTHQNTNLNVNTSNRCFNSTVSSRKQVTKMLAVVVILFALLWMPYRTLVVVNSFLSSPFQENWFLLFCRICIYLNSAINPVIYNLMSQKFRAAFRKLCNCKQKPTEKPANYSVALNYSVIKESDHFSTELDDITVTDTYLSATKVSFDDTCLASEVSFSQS
# Outline: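 Screening used HEK293 cells engineered with TRHR, with a brief 5 min room-temperature compound exposure preceding addition of TRH to 1 nM. The read-out was kinetic calcium-dye fluorescence, concentration-response from 15 doses in triplicate.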
# [15] = qHTS assay to identify small molecule agonists of the estrogen receptor beta (ER-beta) signaling pathway - cell viability counter screen (AID 1259380); further: nearly all actives have a fitted effect of over 30% in size; further: potency means the concentration at half of the fitted maximal effect
# Outline: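 Cells used were ER-beta-UAS-bla HEK293T in medium with 2% charcoal-stripped FBS. They were treated for 16 hr at 37C. Viability came from CellTiter-Glo luminescence.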
# [16] = target: Estrogen receptor (Homo sapiens) (UniProt P03372); assay: qHTS assay to identify small molecule agonists of the estrogen receptor alpha (ER-alpha) signaling pathway in the presence of an antagonist (AID 1259383; calls by dose curve; further: nearly all actives have a fitted effect of over 15% in size; further: potency means the concentration at half of the fitted maximal effect; on activation: top concentration of the series differs between compounds)
# Estrogen receptor (Homo sapiens), sequence (P03372 whole entry, looked up): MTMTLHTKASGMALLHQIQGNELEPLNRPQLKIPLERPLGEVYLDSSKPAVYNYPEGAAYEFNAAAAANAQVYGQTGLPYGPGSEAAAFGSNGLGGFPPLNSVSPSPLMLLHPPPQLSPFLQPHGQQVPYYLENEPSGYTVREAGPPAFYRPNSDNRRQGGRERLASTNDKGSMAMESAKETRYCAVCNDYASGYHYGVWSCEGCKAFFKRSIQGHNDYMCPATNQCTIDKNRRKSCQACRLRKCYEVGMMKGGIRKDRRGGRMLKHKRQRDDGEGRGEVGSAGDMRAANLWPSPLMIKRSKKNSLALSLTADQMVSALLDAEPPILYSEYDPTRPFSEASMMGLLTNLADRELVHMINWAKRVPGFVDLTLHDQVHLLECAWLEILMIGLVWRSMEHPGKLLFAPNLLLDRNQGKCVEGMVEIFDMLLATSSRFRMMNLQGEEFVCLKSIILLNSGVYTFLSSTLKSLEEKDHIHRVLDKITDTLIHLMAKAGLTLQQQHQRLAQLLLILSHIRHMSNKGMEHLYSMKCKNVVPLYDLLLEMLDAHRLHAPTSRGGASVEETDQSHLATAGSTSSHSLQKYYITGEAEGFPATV
# Outline: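 Using VM7Luc4E2 cells seeded 24hr before treatment, antagonist ICI-182,780 (10.0nM final) was added, followed by compounds at 15 concentrations. Plates incubated 22hr; ONE-Glo luminescence quantified reporter activity.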
# [17] = qHTS assay to identify small molecule agonists or antagonists of the thyroid stimulating hormone receptor (TSHR) signaling pathway - wild type cell line counter screen (AID 1259384; calls by dose curve)
# Outline: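 Wild-type Hek293 cells, 800/well, 18 h at 37C, then compound with Ro20-1724 for 30 min RT. cAMP by HTRF (cAMP-d2/anti-cAMP cryptate), 1 h RT, fluorescence read. 15 concentrations, triplicates.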
# [18] = qHTS assay to identify small molecule antagonists of the TGF-beta/Smad signaling pathway - cell viability counter screen (AID 1346824); further: nearly all actives have a fitted effect of over 50% in size
# Outline: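 SBE-bla HEK 293T cells, incubated overnight, then compound plus 0.25 ng/mL TGF-beta1 (stock added) for 5 hr at 37 C. Viability was read in the same wells by CellTiter-Glo luminescence after 30 min at room temperature.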
# [19] = target: Thyrotropin-releasing hormone receptor (Homo sapiens) (UniProt P34981); assay: qHTS assay to identify small molecule agonists of the thyrotropin-releasing hormone receptor (TRHR) signaling pathway (AID 1346891; calls by dose curve; further: series mostly up to about 58 µM)
# Outline: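 Readout was intracellular calcium fluorescence in TRHR-Hek293 cells. Cells were incubated 18 h, dye-loaded 2 h at 37 °C, and treated with compound in agonist mode.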
# [20] = target: Androgen receptor (Homo sapiens) (UniProt P10275); assay: qHTS assay to identify small molecule agonists of the androgen receptor (AR) signaling pathway in the presence of an antagonist (AID 1259381; calls by dose curve; further: nearly all actives have a fitted effect of over 15% in size; further: potency means the concentration at half of the fitted maximal effect)
# Androgen receptor (Homo sapiens), sequence (P10275 whole entry, looked up): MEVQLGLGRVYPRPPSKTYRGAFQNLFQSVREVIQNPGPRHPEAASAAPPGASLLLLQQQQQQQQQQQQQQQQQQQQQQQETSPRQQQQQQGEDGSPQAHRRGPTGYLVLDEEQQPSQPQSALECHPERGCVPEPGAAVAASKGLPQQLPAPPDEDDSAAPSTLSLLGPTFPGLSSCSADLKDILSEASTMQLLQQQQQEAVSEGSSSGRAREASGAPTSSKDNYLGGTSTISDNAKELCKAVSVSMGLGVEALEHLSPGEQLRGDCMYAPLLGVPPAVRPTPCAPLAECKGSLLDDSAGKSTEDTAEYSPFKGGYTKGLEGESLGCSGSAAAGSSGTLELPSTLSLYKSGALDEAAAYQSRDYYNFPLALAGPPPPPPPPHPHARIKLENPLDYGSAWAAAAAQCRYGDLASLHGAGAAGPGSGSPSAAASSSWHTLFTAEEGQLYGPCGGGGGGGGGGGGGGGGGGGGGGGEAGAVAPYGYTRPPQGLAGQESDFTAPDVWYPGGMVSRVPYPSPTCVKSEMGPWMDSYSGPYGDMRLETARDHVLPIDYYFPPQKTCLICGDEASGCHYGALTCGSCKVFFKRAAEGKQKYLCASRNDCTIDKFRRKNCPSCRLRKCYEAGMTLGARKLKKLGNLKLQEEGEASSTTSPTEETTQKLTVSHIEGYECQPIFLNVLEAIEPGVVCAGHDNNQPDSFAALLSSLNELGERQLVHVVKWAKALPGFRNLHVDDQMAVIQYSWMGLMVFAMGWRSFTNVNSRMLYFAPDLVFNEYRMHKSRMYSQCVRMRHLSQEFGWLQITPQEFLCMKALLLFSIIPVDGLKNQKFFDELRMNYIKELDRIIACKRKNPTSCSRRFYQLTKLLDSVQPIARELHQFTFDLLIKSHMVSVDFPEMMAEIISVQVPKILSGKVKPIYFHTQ
# Outline: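 Using human MDA-kb2 cells with an MMTV promoter–luciferase construct (AR and GR response elements), agonist activity is scored under 3.0uM nilutamide (final) co-treatment; 16hr incubation, 37C, luminescence readout via ONE-Glo.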
Compound,Potency [1],Potency [2],Potency [3],Potency [4],Potency [5],Potency [6],Potency [7],Potency [8],Potency [9],Potency [10],Potency [11],Potency [12],outcome [13],Potency [14],Potency [15],Potency [16],outcome [17],Potency [18],Potency [19],Potency [20]
CCCCCCCCOC(=O)c1ccc(C(=O)OCCCCCCCC)c(C(=O)OCCCCCCCC)c1,inactive,inactive,inactive,inactive,inactive,inactive,inactive,inactive,inactive,27.6 µM (active),inactive,inactive,inactive,inactive,,,,,,
CCCCc1c(C)nc(NCC)nc1OS(=O)(=O)N(C)C,61.1 µM (active),inactive,,inactive,inactive,inactive,48.6 µM (active),inactive,27.3 µM (active),,,inactive,inactive,inactive,inactive,inactive,inactive,inactive,inactive,
O=C(N[C@H](c1ccccc1)[C@@H]1CN2CCC1CC2)c1c(Cl)ccc(C(F)(F)F)c1Cl,13.9 µM (active),inactive,39.2 µM (active),,,inactive,inactive,inactive,,,,inactive,,,,,inactive,inactive,,
COCC(C)N(C(=O)CCl)c1c(C)csc1C (stereo not given),30.6 µM (active),inactive,,inactive,,,inactive,inactive,54.5 µM (active),,,inactive,inactive,inactive,inactive,inactive,,inactive,inactive,
Clc1ccc(C2(Cn3cncn3)CC(Br)CO2)c(Cl)c1 (stereo not given),inactive,inactive,,inactive,inactive,inactive,,,,,,inactive,inactive,,inactive,inactive,inactive,inactive,,
COC(N)=O,inactive,inactive,inactive,inactive,inactive,,inactive,inactive,,43.3 µM (active),,inactive,inactive,inactive,,inactive,,inactive,inactive,
O=S(=O)(O)C(F)(F)C(F)(F)C(F)(F)C(F)(F)F,57.8 µM (active),inactive,,inactive,inactive,inactive,inactive,inactive,,inactive,,inactive,inactive,,inactive,0.578 µM (active),,inactive,,
Oc1ccc(Cl)c(Cl)c1Cl,inactive,inactive,inactive,inactive,inactive,inactive,inactive,inactive,,,,inactive,inactive,,,,inactive,inactive,inactive,
CCCC(Cn1cncn1)c1ccc(Cl)cc1Cl (stereo not given),17.2 µM (active),inactive,,inactive,,,inactive,inactive,,,,inactive,inactive,inactive,,,,inactive,inactive,
COP(=S)(OC)Oc1cc(Cl)c(I)cc1Cl,38.6 µM (active),inactive,,inactive,,inactive,inactive,,21.7 µM (active),,,inactive,inactive,,,,inactive,inactive,,inactive
C=CC[C@]1(O)CC[C@H]2[C@@H]3CCC4=CC(=O)CCC4=C3C=C[C@@]21C,13.3 µM (active),inactive,,inactive,,,,,,inactive,,inactive,,inactive,inactive,inactive,inactive,inactive,inactive,
CC(C)(C)c1cc([N+](=O)[O-])cc([N+](=O)[O-])c1O,6.84 µM (active),inactive,,15.3 µM (active),inactive,inactive,19.3 µM (active),inactive,,,,inactive,inactive,inactive,,,inactive,,,
NS(=O)(=O)C(F)(F)C(F)(F)C(F)(F)C(F)(F)C(F)(F)C(F)(F)C(F)(F)C(F)(F)F,inactive,inactive,,inactive,,inactive,inactive,,,9.69 µM (active),inactive,inactive,inactive,inactive,68.6 µM (active),inactive,inactive,inactive,,inactive
COC(=O)C(Cl)C(=O)OC,inactive,inactive,inactive,,inactive,inactive,inactive,inactive,inactive,inactive,inactive,inactive,inactive,inactive,inactive,inactive,inactive,inactive,inactive,
C[C@]12CC[C@H]3[C@@H](CCC4=CC(=O)CC[C@@H]43)[C@@H]1CC[C@@H]2OC(=O)CCC1CCCCC1,inactive,1.19 µM (active),,inactive,inactive,,inactive,,inactive,inactive,,inactive,inactive,inactive,inactive,1.68 µM (active),,inactive,inactive,0.0422 µM (active)
O=C(NCc1cccnc1)Nc1ccc([N+](=O)[O-])cc1,inactive,inactive,inactive,inactive,inactive,inactive,inactive,,,24.3 µM (active),43.3 µM (active),,,,,inactive,inactive,,,

# Source: PubChem BioAssay (Tox21)
